Holding throughout (settings): 10 µM; exposure time 6 h
Test [1] concerns Danio rerio larvae (5 dpf). As to the kind of experiment: difference in excitability vs DMSO (percentage points); higher = more excitable than DMSO. An outline of the steps: (§1)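 Library compounds were tested at 10 µM final in 100 µL egg water on wild-type 5 dpf zebrafish larvae in 96-well plates for 6 h, with 48 larvae per compound. After 3 h, plates at 28.5 ℃ were imaged every 6 s during a 3-h run of moving lines and 100 ms, 400Hz tones. Behaviours were quantified by Z-LaP Tracker and reported as the compound mean less the vehicle control mean, in percentage points.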

In test [2] the test system is Danio rerio larvae (5 dpf). As to the kind of experiment: difference in startle response vs DMSO (percentage points); higher = stronger startle than DMSO. The essentials: as §1
For test [3], the system named is Danio rerio larvae (5 dpf). As to the kind of experiment: difference in activity during first hour vs DMSO (percentage points); higher = more activity than DMSO. The essentials: as §1
For test [4], the system named is Danio rerio larvae (5 dpf). As to the kind of experiment: difference in habituation to acoustic stimuli vs DMSO (percentage points); higher = more habituation than DMSO. The essentials: as §1
Test [5] deals with Danio rerio larvae (5 dpf). As to the kind of experiment: difference in combined optomotor response to red, green and blue moving lines vs DMSO (percentage points); higher = stronger optomotor response than DMSO. The essentials: as §1

Structures can show the parent of a compound that is named as a salt.

In turn, `COc1ccc(OC)c(C(O)CNC(=O)CN)c1` (stereo not given) [Midodrine (hydrochloride)] registered a difference in excitability in test [1] of 7.59. Besides, the “difference in startle response” value in test [2] was -5.94. Moreover, the “difference in activity during first hour” value in test [3] was 6.73. Further, in test [4], the “difference in habituation to acoustic stimuli” value (from here on “difference in habituation”) amounted to 0.23. In addition, in test [5], the difference was 5.44.

`COC(=O)N(C)c1c(N)nc(-c2nn(Cc3ccccc3F)c3ncccc23)nc1N` [Riociguat] registered a difference in excitability in test [1] of 1.63. In addition, the “difference in startle response” value in test [2] is 0.148. The “difference in activity during first hour” value in test [3] amounted to 7.75. For the same compound, the “difference in habituation” value in test [4] was 4.38. In addition, in test [5], the difference was -2.92.

In test [1], `Cc1cc2nc3c(=O)[nH]c(=O)nc-3n(C[C@H](O)[C@H](O)[C@H](O)COP(=O)(O)O)c2cc1C` [Riboflavin 5'-monophosphate (sodium salt hydrate)] came in with a difference in excitability of -1.24. In addition, the “difference in startle response” value in test [2] is -0.41. Moreover, the “difference in activity during first hour” value in test [3] worked out at 13.4. Also, the “difference in habituation” value in test [4] came out at 5.95. Besides, the difference in test [5] was -0.41.

`CO/N=C(\C(=O)N[C@@H]1C(=O)N2C(C(=O)O)=C(COC(C)=O)CS[C@H]12)c1csc(N)n1` [Cefotaxime (sodium salt)] showed a difference in excitability in test [1] of 0.947. Besides, the “difference in startle response” value in test [2] is 0.752. In addition, the “difference in activity during first hour” value in test [3] amounted to 4.74. Moreover, the “difference in habituation” value in test [4] is 6.08. In addition, in test [5], the difference was determined as 3.19.

In test [1], `CC1(C)O[C@@H]2C[C@H]3[C@@H]4C[C@H](F)C5=CC(=O)C=C[C@]5(C)[C@H]4[C@@H](O)C[C@]3(C)[C@]2(C(=O)CO)O1` [Flunisolide] displayed a difference in excitability of 4.3. The “difference in startle response” value in test [2] is -3.48. The “difference in activity during first hour” value in test [3] was found to be 6.73. Moreover, the “difference in habituation” value in test [4] was found to be 1.9. For the same compound, in test [5], the difference came out at 3.28.

The compound `CCOC(=O)[C@H](CCc1ccccc1)N[C@@H](C)C(=O)N1CCC[C@H]1C(=O)O` [Enalapril (maleate)] came in with a difference in excitability in test [1] of 0.733. In addition, the “difference in startle response” value in test [2] came out at 3.17. For the same compound, the “difference in activity during first hour” value in test [3] was -0.995. In addition, in test [4], the “difference in habituation” value was -3.38. Besides, in test [5], the difference came to 7.06.

`CC1(C)O[C@@H]2C[C@H]3[C@@H]4C[C@H](F)C5=CC(=O)CC[C@]5(C)[C@H]4[C@@H](O)C[C@]3(C)[C@]2(C(=O)CO)O1` [Flurandrenolide] gave a difference in excitability in test [1] of 7.97. In addition, the “difference in startle response” value in test [2] came out at 0.156. Further, in test [3], the “difference in activity during first hour” value is 1.93. Also, in test [4], the “difference in habituation” value turned out to be 0.924. Moreover, the difference in test [5] turned out to be 5.73.

Turning to `COc1cccc2c1C(=O)c1c(O)c3c(c(O)c1C2=O)C[C@@](O)(C(=O)CO)C[C@@H]3O[C@H]1C[C@H](N)[C@@H](O)[C@H](C)O1` [Epirubicin (hydrochloride)], in test [1], the difference in excitability is 9.14. The “difference in startle response” value in test [2] amounted to 0.312. In test [3], the “difference in activity during first hour” value was -7.5. In addition, the “difference in habituation” value in test [4] came out at 5.65. In addition, the difference in test [5] was determined as 1.76.

Regarding `CC(=O)OCC(=O)[C@@]12N=C(C)O[C@@H]1C[C@H]1[C@@H]3CCC4=CC(=O)C=C[C@]4(C)[C@H]3[C@@H](O)C[C@@]12C` [Deflazacort], the difference in excitability in test [1] was determined as 13.1. Besides, the “difference in startle response” value in test [2] stood at 3.69. The “difference in activity during first hour” value in test [3] was -3.59. For the same compound, the “difference in habituation” value in test [4] is -1.6. The difference in test [5] amounted to 13.9.

`CCCCCCCCc1ccc(CCC(N)(CO)CO)cc1` [Fingolimod] had a difference in excitability in test [1] of 5.87. Besides, the “difference in startle response” value in test [2] is -4.94. The “difference in activity during first hour” value in test [3] is -2.73. Further, the “difference in habituation” value in test [4] was -2. For the same compound, the difference in test [5] is -4.81.

In test [1], `CC(C)C(=O)Oc1ccc(CO)cc1[C@H](CCN(C(C)C)C(C)C)c1ccccc1` [Fesoterodine (fumarate)] gave a difference in excitability of 4.21. Moreover, the “difference in startle response” value in test [2] was -11.4. Besides, the “difference in activity during first hour” value in test [3] is 2.92. The “difference in habituation” value in test [4] is -7.33. Further, the difference in test [5] was -6.79.

As for `CC(=O)Oc1cc2c(s1)CCN(C(C(=O)C1CC1)c1ccccc1F)C2` (stereo not given) [Prasugrel], the difference in excitability in test [1] is -1.17. In addition, in test [2], the “difference in startle response” value was found to be 0.187. Also, the “difference in activity during first hour” value in test [3] is -0.362. The “difference in habituation” value in test [4] stood at 8.33. The difference in test [5] was found to be 9.86.

On to `CCN[C@H]1C[C@H](C)S(=O)(=O)c2sc(S(N)(=O)=O)cc21` [Dorzolamide (hydrochloride)], for which, in test [1], the difference in excitability is -4.82. The “difference in startle response” value in test [2] was -3.95. In addition, the “difference in activity during first hour” value in test [3] came out at 4.07. Also, the “difference in habituation” value in test [4] is 2.29. For the same compound, in test [5], the difference amounted to 3.26.

The compound `Nc1nc(=S)c2[nH]cnc2[nH]1` [6-Thioguanine] showed a difference in excitability in test [1] of 2.87. For the same compound, the “difference in startle response” value in test [2] is -3.35. In test [3], the “difference in activity during first hour” value is 1.36. The “difference in habituation” value in test [4] was found to be 0.958. For the same compound, the difference in test [5] amounted to 6.09.

Regarding `O=c1[nH]cnc2c1ncn2[C@H]1CC[C@@H](CO)O1` [Didanosine], the difference in excitability in test [1] came out at 1.69. The “difference in startle response” value in test [2] was -3.05. In addition, the “difference in activity during first hour” value in test [3] came to 4.04. In addition, in test [4], the “difference in habituation” value was -1.02. In test [5], the difference turned out to be 4.2.

With `CC(O)(P(=O)(O)O)P(=O)(O)O` [Etidronate (sodium salt)], the difference in excitability in test [1] turned out to be 5.12. In addition, in test [2], the “difference in startle response” value turned out to be 2.23. Also, the “difference in activity during first hour” value in test [3] is 11.4. For the same compound, the “difference in habituation” value in test [4] was -1.7. Moreover, the difference in test [5] is 4.9.

In test [1], `Cc1ccnc2c1NC(=O)c1cccnc1N2C1CC1` [Nevirapine] had a difference in excitability of 0.772. In test [2], the “difference in startle response” value stood at 3.61. The “difference in activity during first hour” value in test [3] was -2.89. Also, in test [4], the “difference in habituation” value was -2.11. Moreover, the difference in test [5] was -3.5.

`CC(=O)OCC(CCn1cnc2cnc(N)nc21)COC(C)=O` [Famciclovir] registered a difference in excitability in test [1] of 0.306. The “difference in startle response” value in test [2] came to 6.99. In addition, the “difference in activity during first hour” value in test [3] is -7.41. The “difference in habituation” value in test [4] stood at 0.929. Further, the difference in test [5] turned out to be 4.52.

As to `C[C@@H]1C/C=C/C=C/C=C/C=C/[C@H](O[C@@H]2O[C@H](C)[C@@H](O)[C@H](N)[C@@H]2O)C[C@@H]2O[C@](O)(C[C@@H](O)C[C@H]3O[C@@H]3/C=C/C(=O)O1)C[C@H](O)[C@H]2C(=O)O` [Natamycin], the difference in excitability in test [1] stood at 2.79. The “difference in startle response” value in test [2] was -1.51. Also, in test [3], the “difference in activity during first hour” value worked out at 0.445. In test [4], the “difference in habituation” value was 3.82. Also, the difference in test [5] was determined as 3.97.

In turn, `CN(CCOc1ccc(CC2SC(=O)NC2=O)cc1)c1ccccn1` (stereo not given) [Rosiglitazone] returned a difference in excitability in test [1] of 6.79. Also, the “difference in startle response” value in test [2] is -7.02. Besides, the “difference in activity during first hour” value in test [3] was 26.9. Moreover, in test [4], the “difference in habituation” value is -12.6. The difference in test [5] is -6.71.

`C=C(CC)C(=O)c1ccc(OCC(=O)O)c(Cl)c1Cl` [Ethacrynic Acid] displayed a difference in excitability in test [1] of 4.29. The “difference in startle response” value in test [2] turned out to be 4.46. Moreover, the “difference in activity during first hour” value in test [3] came out at 19.4. Also, the “difference in habituation” value in test [4] is -1.45. In test [5], the difference was 6.1.
